Screening results deposited in PubChem by National Center for Advancing Translational Sciences (NCATS).
POLI inh = inhibitors of human DNA polymerase iota. Pol iota fluorescent replication assay, 10 min. Potency, µM (highest dose often 115 µM), inactives show at the top dose activity, negative = inhibition, most hits filed as inhibitors. 390,000 compounds, 1% hits; note: potency is the fitted concentration of half-maximal effect
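Fluorescent replication assay read twice, at 0 min and 10 min after adding 50 nM (final) substrate. Enzyme (10 nM) and compounds were first incubated 15 min at room temperature; enzyme-free buffer wells were negative controls.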
WRN inhibitor = inhibitors of human WRN helicase; Potency, µM (titrated, usually from 114 µM), inactives show at the top dose activity change, negative = inhibition, usual class: inhibitors; 360,000 compounds, 0.46% hits; WRN helicase unwinding, fluorescent forked duplex, kinetic; note: potency is the fitted concentration of half-maximal effect; % is set by controls: 0 for no effect and ±100 for the full control effect; nearly all actives have a fitted effect of over 55% in size
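Screening of the MLSMR collection measured strand separation of a quenched forked DNA duplex (100 nM) by 20 nM WRN with 2 mM ATP, all final. Compounds were preincubated with enzyme 15 min at room temperature.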
POLB inh = inhibitors of human DNA polymerase beta; P06746; Pol beta primer extension/strand displacement, fluorescence kinetic; Potency, µM (highest dose often 114 µM), for inactives: at the highest dose activity change, negative = inhibition, most hits filed as inhibitors; 340,000 compounds, 1.3% hits; AID 485314; note: potency is the fitted concentration of half-maximal effect; % is set by controls: 0 for no effect and ±100 for the full control effect
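Curves were derived by four-parameter Hill fits of normalized qHTS data. The kinetic fluorescent primer-extension read was taken at 0 and 10 min after 50 nM substrate, following a 15 min room-temperature preincubation of 10 nM enzyme with compounds.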
Pol kappa inh = DNA polymerase kappa (human) inhibition; Q9UBT6; purified Pol kappa, fluorescent DNA synthesis assay, 10 min; Potency, µM (titrated, usually from 107 µM), without a hit: top-dose activity, negative = inhibition, hits mostly inhibitors; 400,000 compounds, 0.53% hits; note: potency is the fitted concentration of half-maximal effect; % is set by controls: 0 for no effect and ±100 for the full control effect
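Inhibition of 10 nM Pol kappa is measured by a fluorescent read-out at 0 and 10 min following addition of 50 nM substrate (final), with a 15-min room-temperature compound preincubation.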
PI5P4Ka inh = blocks human PI5P4K alpha kinase activity. P48426. PI5P4Kalpha enzyme, ADP-Glo luminescence, 60 min; active compounds read low. max response, %. 330,000 compounds, 1.2% hits. AID 652105; active = max response of -50% or lower; inconclusive = between -30% and -50%; inactive = -30% or higher; note: value at the top dose of about 77 µM; % is set by controls: 0 for no effect and ±100 for the full control effect
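Compounds were pin-transferred onto PI5P4Kalpha and substrate in HEPES pH 7.4 buffer with EGTA, CHAPS and 5% DMSO. ATP (5 microM final) started the reaction, which ran 60 minutes at room temperature before ADP-Glo detection.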
Pol eta inh = blocks human DNA polymerase eta activity | recombinant Pol eta, fluorescent DNA replication assay | 390,000 compounds, 1.2% hits | Potency, µM (doses to about 114 µM), for inactives: top-dose activity change, negative = inhibition, hits mostly inhibitors | Q9Y253; note: potency is the fitted concentration of half-maximal effect; % is set by controls: 0 for no effect and ±100 for the full control effect
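Pol eta (10 nM) was preincubated with compounds for 15 min at room temperature, after which fluorescent replication substrate (50 nM final) was added to start the reaction. Fluorescence was read kinetically at 0 and 10 min.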
* hit, by the source's call; ? = inconclusive; / = not tested or not shown; ! = not active in a repeat; [ ] = dose if it differs, or a comment. Most compounds without a hit are left out; they make up all but 2.8% or so of the library. Unless noted, calls come from the whole dose curve; as a rule, active = well fitted curve in the direction sought with a large enough effect; inconclusive = small, poorly fitted or top-dose-only effect, or another doubt; inactive = no such curve, though single readings can be large; an effect the other way counts as inactive or inconclusive.

SMILES	POLI inh	WRN inhibitor	POLB inh	Pol kappa inh	PI5P4Ka inh	Pol eta inh
COc1ccc(C(=O)C[n+]2cccc(Br)c2)cc1	8%[58.9 µM]	?	-2%	-8%	-5	-6%
Cc1ccc(-n2c(CCc3nc4ccccc4[nH]3)n[nH]c2=S)cc1	18%	-35%	-1%	-6%	-58*	-5%
O=C1c2ccccc2C(=O)N1CCc1csc(NNc2nc(CCN3C(=O)c4ccccc4C3=O)cs2)n1	?	-31%	25µM*	89µM*	-69*	?
COc1cc(/C=C/[N+](=O)[O-])ccc1OC(=O)c1cc2ccccc2oc1=O	?	-29%[11.6 µM]	-19%	-17%	-61*	?
COc1ccc(Br)cc1/C=C/C(=O)c1ccc(NC(C)=O)cc1	100µM*	-3%[11.6 µM]	20%	-19%	-2	?
Cc1ccc(NC(=O)Cn2ncc3c4ccccc4n(Cc4ccccc4)c3c2=O)cc1Cl	-4%	/	-7%	-8%	/	-23%
Cc1cc(C)cc(OCC(=O)NCC2(N3CCOCC3)CCCCC2)c1	-11%	/	-1%	-1%	/	5%
COc1ccc(-c2nc3ccc(C)cn3c2NCc2ccccc2)cc1SC1CCCCC1	22µM*	11%	/	10%	-16	45µM*
Cc1cc(C)c2c(c1)C1C=CCC1C(c1ccc(S(=O)(=O)N3CCOCC3)cc1)N2 (centres undefined)	-3%	-20%	14%	0%	/	-5%
COc1ccc(C(=O)NCc2ccc3c(c2)CCN3C(=O)c2ccncc2)cc1	14%	/	-17%	-15%[60.1 µM]	/	1%
CCc1ccccc1NC(=O)CN1CCN(C(=O)c2ccc(OCc3cn4ccccc4n3)cc2)CC1	22%	-7%	/	-7%	0	-18%
Cc1cc(/C=C2/C(=N)N3C(=NC2=O)SN=C3S(C)(=O)=O)c(C)n1-c1ccc(F)cc1	-7%	-11%	-13%	?	-64*	?
O=Cc1cc(N=Nc2ccc(S(=O)(=O)O)cc2)ccc1O	?	?	/	?	-76*	-23%
CCOc1cccc2sc(N3CCN(C(=O)C(C)(C)C)CC3)nc12	15%	/	-3%	3%[60.1 µM]	/	-13%
Cc1cccc(OCC(=O)Nc2ccccc2OCc2cc(=O)n3cc(C)ccc3n2)c1	15%	/	-28%	-6%[60.1 µM]	/	-16%
Oc1cc(O)c2c(c1)O[C@H](c1ccc(O)c(O)c1)[C@@H](O)C2	?	/	13µM*	?	-2	28µM*!
COc1cc2oc(=O)ccc2c(OC)c1CC(O)C(C)(C)O (centres undefined)	5%	1%	-2%	8%	0	-4%
O=[N+]([O-])c1cnc(Sc2ccncn2)s1	?	-32%	-1%	-4%	-21	4%
CC1=NN(c2ccccc2)C(=O)C1N=Nc1cccc(O)c1 (centres undefined)	-29%	-9%	22%	3%	9	-15%
Cc1ccc(/C=N/NC(=O)c2cc(-c3ccncc3)nc3ccccc23)o1	23%	2%	1%	-7%	-22	-4%
Cc1cnc2ccc(I)cc2c1/C=C/c1ccc(N(C)C)cc1	-22%	/	/	-39%	/	/
O=S(=O)(C/C(=C/CO)S(=O)(=O)c1ccccc1)c1ccccc1	22µM*	-28%	10%	4%	/	-20%
COC1=CCC2([N+](=O)[O-])CN(CCO)CC1([N+](=O)[O-])C2 (centres undefined)	4%	-4%	0.2µM*	-14%	3	-9%
COc1ccc(C)cc1NC(=O)N(C(C)C)C1CCN(C(C)=O)CC1	36%	/	1%	-9%	/	-13%
COc1cc(/C=C/c2cc(C(F)(F)F)[nH]c(=O)n2)cc(OC)c1OC	?	?	-28%	-5%	-14	8%
C/C1=C2/[N-]C(C(CC(N)=O)[C@@]2(C)CCC(=O)NCC(C)OP(=O)([O-])O[C@H]2[C@@H](O)[C@@H](n3cnc4cc(C)c(C)cc43)O[C@@H]2CO)[C@]2(C)N=C(/C(C)=C3N=C(/C=C4N=C1C(CCC(N)=O)C\4(C)C)[C@@H](CCC(N)=O)[C@]\3(C)CC(N)=O)[C@@H](CCC(N)=O)[C@]2(C)CC(N)=O.CC(=O)O.[Co] (some centres undefined)	/	/	/	3%[19.4 µM]	/	/
